Laboratory results: PubChem BioAssay AID651791 (National Center for Advancing Translational Sciences (NCATS), 2012)
Inconclusive results are not listed. Active and inactive are the calls of the source. The call rests on the fitted dose curve; in most records, active means well fitted inhibition curve with a large enough effect; inconclusive means small, poorly fitted or top-dose-only effect; inactive means no such curve, though single readings can be large or run the other way.

Test: InCell qHTS Assay for Inhibitors of the mTORC1 Signaling Pathway in MEF (Tsc2-/-, p53-/-) Cells: Hit Validation;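 further: phospho-S6 Ser235/236 signal normalized to propidium iodide cell count per well; nearly all actives have a fitted effect of over 75% in size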
Settings: phospho-rpS6 immunofluorescence, 24 h; activity change, negative = inhibition: at 38.3 µM (top of the series)
Potency means the concentration at half of the fitted maximal effect.

Activity change, negative = inhibition, -9.17%:
Cc1cccc(N(C)S(=O)(=O)c2ccc(-c3cc(C)no3)s2)c1

Activity change, negative = inhibition, -23.7%:
Cc1n[nH]c(C)c1S(=O)(=O)N(CC(=O)Nc1ccc(C(F)(F)F)cc1)c1ccc(C(C)C)cc1

Activity change, negative = inhibition, -25.4%:
COC(=O)c1c(C)oc2ccc(N(C(=O)c3ccncc3)S(=O)(=O)c3ccc(OC)cc3)cc12

Activity change, negative = inhibition, -24.8%:
Cc1c(C(=O)OC2CCCCC2)[nH]c2c1C(=O)CC(c1ccccc1)C2 (stereo unspecified)

Activity change, negative = inhibition, -100%:
CCCN(c1ccccc1CC)S(=O)(=O)c1ccc2c(c1)CC(C)N2C(=O)C1CC1 (stereo unspecified), COc1ccc(N2CC(c3nc(-c4cc(OC)c(OC)c(OC)c4)no3)CC2=O)cc1Cl (stereo unspecified), COc1ccc(C(=O)N2CCN(C(=O)COc3ccc(Br)cc3)CC2)cc1OC, CCN(CC)c1ccc(NC(=O)CN(C)S(=O)(=O)c2cccc3nsnc23)c(C)c1, COc1ccc(-c2nc(S(=O)(=O)c3ccc(Cl)cc3)c(N3CCCCCC3)o2)cc1, Cc1ccc(NC(=O)c2c(C)oc3ccc(O)c(CN(C)Cc4ccccc4)c23)c(C)c1, CCOC(=O)C1CCN(C(=O)CSc2c3c(nc4ccc(Cl)cc24)CCCC3)CC1, Cc1nn(CC(=O)N2CCN(c3ccccc3F)CC2)c(=O)c2cccn12, Cc1ccc(S(=O)(=O)Nc2ccc3c(c2)c(C(=O)OC(C)C)c(C)n3S(=O)(=O)c2ccc(C)cc2)cc1, O=C(NCC(c1cccs1)S(=O)(=O)c1cccs1)c1ccccc1 (stereo unspecified), COc1ccc(NC(=O)CSc2nc3ccccc3n2Cc2cccc(OC)c2)cc1, COc1ccc(OCC(=O)NCc2ccc3c(c2)CCN3C(=O)c2cccc(C)c2)cc1, COc1ccc(C)cc1NC(=O)CSc1ccc(-c2ccccn2)nn1

Activity change, negative = inhibition, -16.8%:
N#Cc1ccc(-c2cccs2)nc1SCc1c(F)cccc1Cl

Potency, active:
Cc1cccc(NC(=O)c2nc(S(C)(=O)=O)ncc2Cl)c1 5.21 µM, CCS(=O)(=O)c1ncc(Cl)c(C(=O)N(Cc2ccccc2)Cc2ccco2)n1 3.69 µM, CCOc1ccc(N(Cc2ccccc2)C(=O)c2nc(S(C)(=O)=O)ncc2Cl)cc1 2.93 µM
